Bioassay records: PubChem BioAssay, National Center for Advancing Translational Sciences (NCATS)
Compounds with a hit are over-represented: about 2.4% of the library has one in this group of screens.
D2 PAM-1 = positive allosteric modulators of human D2 dopamine receptor | P14416 | HEK293 T-REx D2, calcium flux, EC20 dopamine potentiation | potentiation, % at 10 µM | hit rate 0.34% among 340,000;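 active means potentiation over 3 SD above the plate norm, cut at about 30% in these data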; further: 0% is about no effect
Target sequence (P14416 whole entry, looked up): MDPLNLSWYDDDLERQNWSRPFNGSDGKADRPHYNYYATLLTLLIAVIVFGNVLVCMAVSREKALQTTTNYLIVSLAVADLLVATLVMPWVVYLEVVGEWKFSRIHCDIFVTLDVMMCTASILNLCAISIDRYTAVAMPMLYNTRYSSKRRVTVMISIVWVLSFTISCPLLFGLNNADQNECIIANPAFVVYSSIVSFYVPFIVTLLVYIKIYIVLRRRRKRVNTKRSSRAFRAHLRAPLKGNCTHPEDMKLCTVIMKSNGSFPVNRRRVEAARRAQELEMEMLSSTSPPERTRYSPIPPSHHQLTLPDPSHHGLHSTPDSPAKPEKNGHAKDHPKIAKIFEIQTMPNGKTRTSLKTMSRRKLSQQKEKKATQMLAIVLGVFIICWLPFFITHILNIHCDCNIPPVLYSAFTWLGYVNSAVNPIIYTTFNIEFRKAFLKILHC
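Tetracycline-induced HEK293 T-REx cells force-coupled to calcium signalling expressed D2; compounds were pin-added after a 10 s baseline, read kinetically 180 s, then an EC20 dopamine challenge followed with a further 180 s calcium read.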
D2 PAM-2 = positive allosteric modulators of human D2 dopamine receptor. AID 624464. DiscoveRx D2 beta-arrestin cells, luminescence, 90 min; 100% = 57 uM dopamine signal. potentiation, % (test concentration not listed). hit rate 0.23% among 360,000; in the data active means potentiation above about 50%; inconclusive means mostly about 30% to 49%
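D2 cells co-treated with compound plus 50 nM dopamine (EC20) for 90 min at 37 deg C to detect potentiation. Beta-arrestin recruitment was read as enzyme-fragment luminescence after 1 h at ambient temperature. Full response was set by 57 uM dopamine.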
D2 ag-1 = D2 dopamine receptor (human) agonism. P14416. HEK293 T-REx D2 cells, calcium flux agonist mode. activation, % at 2 µM. hit rate 0.53% among 340,000. AID 485358;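 active means activation over 3 SD above normal in the single-dose calcium agonist read, cut at about 30% in these data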; further: 0% is about no effect
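Agonism scored from kinetic calcium signal (1 read/sec, 180 s) following compound pin transfer, after a 10 s baseline. Cells: HEK293 Trex line expressing inducible D2 receptor coupled to calcium, dye-loaded after overnight culture at 30 C.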
D2 ag-2 = activates the human D2 dopamine receptor; DiscoveRx PathHunter D2 beta-arrestin, luminescence, 90 min; 100% = 57 uM dopamine signal; activation, % (test concentration not listed); hit rate 0.084% among 360,000; AID 624465; in the data active means activation above about 40%; inconclusive means between about 15% and that limit
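Agonist mode: compounds alone added to overnight-plated D2 PathHunter cells for 90 min at 37 C, with 57 uM final dopamine (EC100) defining full response. Beta-arrestin recruitment detected by chemiluminescent reagent, read after 1 h at ambient temperature.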
D2 antag = antagonizes the human D2 dopamine receptor. P14416. AID 485344. HEK293 TREx D2 cells, calcium flux, dopamine EC80. hit rate 2% among 340,000. inhibition, % at 10 µM; in the data active means inhibition above about 30%; inactive means below that, where a call was filed; further: 0% is about no effect
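Tetracycline-induced HEK293 T-REx cells expressing D2 force-coupled to calcium signalling were dye-loaded, exposed to compound for 180 s, then challenged with an EC80 of dopamine; calcium flux was followed kinetically for a further 180 s.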
Active calls of the source: *; ? = inconclusive; . = not tested or not shown.

SMILES	D2 PAM-1	D2 PAM-2	D2 ag-1	D2 ag-2	D2 antag
O=C(CS(=O)(=O)c1ccc(F)cc1)NCc1ccccc1	-0.5	0.4	0.8	-6.4	34.3*
CCCCC(O)(c1ccc(F)cc1)C(CN1CCOCC1)c1ccc(Cl)cc1 (stereo unspecified)	-1.7	-6.8	0.7	0.0	-15.9
Clc1ccccc1OCCN1CCC(Cc2ccccc2)CC1	-19.9	-14.2	0.1	1.1	63.3*
O=C(NC1CCN(Cc2ccccc2)CC1)c1ccccc1	-26.4	-23.0	-0.5	-4.1	73.8*
Cc1cc2c(cc1C)NC(c1c(C)n(C)n(-c3ccccc3)c1=O)C1=C(CC(C)(C)CC1=O)N2 (stereo unspecified)	8.0	-70.4	34.4*	-19.3	13.3
COc1cc2c(c(O)c1OC)C(=O)C(OC)CCC2 (stereo unspecified)	-8.3	6.1	0.7	-1.6	32.0*
O=C(O)CCCNC(=O)/C=C/c1ccco1	14.6	-0.8	-0.3	-6.2	0.0
COc1ccc(CCNS(=O)(=O)c2cc3c4c(c2)C(C)C(=O)N4CCC3)cc1OC (stereo unspecified)	-6.5	-4.4	-0.4	-3.2	-10.7
O=C(c1ccc(F)cc1)C1CCN(C(=S)Nc2ccc(F)cc2)CC1	7.2	-14.4	1.5	-1.5	47.5*
CC(OC(=O)C1=COCCO1)C(=O)NC1CCCC(C)C1C (stereo unspecified)	.	-9.7	.	-1.3	.
CSc1cccc(NC(=O)/C=C/c2ccccc2)c1	-25.4	-22.8	0.7	-1.7	39.3*
COc1cccc(CNC(=O)CCC2CCCN(C/C=C/c3ccccc3OC)C2)c1 (stereo unspecified)	-16.6	-31.7	0.6	-2.1	32.5*
O=C(CCCC(=O)OCC(=O)c1ccc(F)cc1)Nc1cc(C(F)(F)F)ccc1Cl	-20.1	0.0	0.6	-4.0	46.9*
Cc1ccc(C)c(N2CCN(c3nc4ccccc4c4nc(CCn5nc(C)cc5C)nn34)CC2)c1	12.7	.	-0.1	.	.
Cc1ccc(Nc2nc3ccccc3c3nnc(C)n23)c(C)c1	6.9	.	-1.0	.	.
CN(C(=O)CN1C(=O)C2C3CC(C(Br)C3Br)C2C1=O)C1CCCCC1 (stereo unspecified)	8.9	-0.5	-0.1	2.4	30.8*
Cc1ccc(N2CCN(CCCCN3C(=O)C4CCCN4C3=O)CC2)cc1 (stereo unspecified)	-28.5	-23.7	.	-1.2	.
Oc1c(C(c2ccccc2)N2CCC(O)CC2)sc2nc(-c3ccco3)nn12 (stereo unspecified)	1.1	.	-0.4	.	.
O=C(c1n[nH]c2ccccc12)N1CCOCC1	-11.8	-4.6	1.5	0.3	38.5*
N#Cc1ccccc1COC(=O)c1ccc2c(c1)OCCO2	-4.1	-20.8	0.5	4.1	30.7*
COc1cc(OC)cc(N(C(=O)c2snc(C(N)=O)c2N)C(C(=O)NCC2CCCO2)c2ccc(C)o2)c1 (stereo unspecified)	34.6*	.	0.2	.	11.3
COc1cccc(CCNC(=O)c2cnc3sc(N4CCOCC4)nn3c2=O)c1	0.4	.	-0.5	.	.
CC(NCc1ccc2c(c1)OCO2)C(=O)N1CCc2ccccc21 (stereo unspecified)	-27.0	-39.5	-1.2	-7.1	43.6*
CCOc1ccc(Cl)cc1S(=O)(=O)n1cnc2ccccc21	-2.4	-2.3	-0.1	1.5	-5.8
O=C1Cc2ccccc2C(c2ccc(Cl)cc2)N1 (stereo unspecified)	3.8	-2.9	0.3	-2.1	0.2
SMILES	D2 PAM-1	D2 PAM-2	D2 ag-1	D2 ag-2	D2 antag
CCOC(=O)/C(=C/C=C1\Sc2cc(C)c(C)cc2N1CC)C(C)=O	31.3*	-12.4	83.6*	6.0	29.0
Cc1cc(C)nc(SCC(=O)N2CCC(C(N)=O)CC2)n1	30.3*	3.2	1.0	-5.0	-13.6
CN(C)C=NC(=O)c1cc(C(=O)c2ccc(F)cc2)c[nH]1	-0.6	-4.5	-0.1	-0.9	5.4
CCOC(=O)CCc1c(C)nc2cc(-c3cc(OC)cc(OC)c3)[nH]n2c1=O	.	.	7.0	.	.
N/C(Cc1ccc(Cl)cc1Cl)=N\OC(=O)c1cccs1	-0.5	119.3*	-0.5	13.9	-25.4
CC(C)COc1ccc(-c2nnc(-c3ccco3)o2)cc1	30.0*	-10.6	-0.7	-0.8	27.7
Fc1ccc(OCCOCCN2CCCC2)cc1	.	-4.6	.	2.7	.
COc1ccc(CCN=CC2=C(O)CC(C)(C)CC2=O)cc1	2.8	9.3	-0.5	-1.9	31.4*
Cc1ccc(CCNC(=O)c2cccc(Nc3nc4ccccc4nc3-n3nc(C)cc3C)c2)cc1	4.9	.	1.4	.	.
COc1ccc(OCC(=O)Nc2c(C(=O)N(CCN(C)C)Cc3ccco3)oc3ccccc23)cc1	31.3*	-30.4	0.7	-3.5	-2.8
CN1CCN(CCOCCOc2ccc(Br)cc2Cl)CC1	-34.4	-5.8	-2.4	-4.1	30.7*
CCOC(=O)c1ccccc1NC(=O)C1CC(=O)N(C2CCCCC2)C1 (stereo unspecified)	-21.7	-4.9	0.5	-3.9	41.4*
COc1ccc(C(=O)Nc2ccc(-c3cc(C(F)(F)F)nn3-c3ccccc3)cc2)cc1OC	7.1	.	1.7	.	.
CN(C)CCNC(=O)CN1C(=O)COc2ccc(S(=O)(=O)N3CCCC3)cc21	3.7	.	0.6	.	.
Cc1ccc(-c2nnn3c2nc(NCC(C)c2ccccc2)c2ccccc23)cc1 (stereo unspecified)	3.9	.	0.3	.	.
Cc1nn(-c2ccccc2)c(C)c1C(=O)OCC(=O)N(C)C1CCS(=O)(=O)C1 (stereo unspecified)	0.1	-1.5	1.3	-0.5	38.2*
COc1ccccc1N1CCN(Cc2ccc(C(=O)O)cc2)CC1	-2.6	-17.4	1.0	-8.1	-2.3
Cc1ccc(NC(=O)c2c(C(=O)Nc3ccccc3)sc3nc(C)cc(=O)n23)c(C)c1	8.0	.	-1.1	.	.
O=C1N=C(N2CCOCC2)S/C1=C\c1cccs1	-12.3	-9.3	-1.2	-0.8	-6.7
CC1=C(c2ccc(C)c(C)c2)S(=O)(=O)N=C1N1CCN(c2cccc(C)c2)C(C)C1 (stereo unspecified)	3.8	.	0.6	.	.
Nc1c(C(=O)N2CCOCC2)sc2nc3c(cc12)CCCC3	32.7*	-2.1	-0.2	0.6	-8.4
O=c1oc(-c2ccccc2Cl)nc2ccsc12	13.2	-12.9	1.4	-10.0	30.5*
COc1ccc(-n2nc(C(=O)Nc3ccc(Cl)cn3)c3c4ccccc4n(C)c3c2=O)cc1	21.5	.	-0.1	.	.
